Compound activity (PubChem BioAssay)
A selection: hits, their analogues and other compounds. The true share with any hit is near 4%.
TWEAK-Fn14 inh: blocks TWEAK-Fn14 interaction in a reporter cell assay | 360,000 compounds, 2% hits | inhibition, % at 10 µM | TWEAK-stimulated Fn14 reporter cells, luciferase luminescence, 8 h; in the data active means inhibition above about 50%
CF NFkB inh: blocks PAF-induced NF-kB reporter in cystic fibrosis cells; 360,000 compounds, 0.86% hits; inhibition, % at 5 µM; AID 588850; KKLEB NF-kB-GFP reporter, GFP fluorescence overnight;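 active means at least 50% inhibition at 5 µM, scaled per plate between neutral and stimulator controls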;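 further: PAF is a Pseudomonas aeruginosa culture filtrate used as stimulus; plate controls were PAF-stimulated DMSO wells for no effect and unstimulated DMSO wells for full effect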
Peg3 prom inh: reduces Peg3 promoter-driven luciferase expression in HeLa | 360,000 compounds, 1.7% hits | inhibition, % at 20 µM | HeLa PEG-Prom luciferase reporter, luminescence, overnight | AID 588405;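 active means inhibition of at least 50% at 20 µM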
KKLEB tox: reduces viability of KKLEB cystic fibrosis airway cells | KKLEB CF airway cells viability, ATPlite luminescence, overnight; hits give low values; cells stimulated with P. aeruginosa culture filtrate | activity change (cytotoxicity), % at 5 µM | 360,000 compounds, 0.36% hits | AID 602141;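 active means corrected activity change at or below -50% at 5 µM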
HIF-2a block: blocks HIF-2a reporter activity; inhibition, % at 18.8 µM; 360,000 compounds, 0.72% hits; 786-0 RCC cells HIF-2a reporter, luciferase luminescence, overnight;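 active means inhibition of the luminescence signal of 40% or more relative to plate controls, in a single-dose primary screen at 18.75 µM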
TROY signal inh: inhibitors of TROY-dependent NF-kB signaling; inhibition, % at 10 µM; 360,000 compounds, 0.98% hits; AID 1347056; Q293 LMP1-TROYcd NF-kB luciferase reporter, 4 h;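 active means compounds whose plate-normalised and pattern-corrected inhibition of the luciferase reporter signal at the single screening dose is 50% or more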
Starred values were filed as active, the others as inactive.

How did CC(CCN1CCN(c2ccccc2)CC1)c1ccccc1 (configuration not stated) do in these assays?
TWEAK-Fn14 inh: 6; CF NFkB inh: 7; Peg3 prom inh: 1; KKLEB tox: -1; HIF-2a block: 1; TROY signal inh: -4

How did C=C(C)COc1ccc(-c2[nH]ncc2-c2ccccc2)c(O)c1 do in these assays?
TWEAK-Fn14 inh: 2; CF NFkB inh: 6; Peg3 prom inh: 12; KKLEB tox: -2; HIF-2a block: 14; TROY signal inh: 7

Results for Nc1ccc2oc(-c3ccccc3Cl)nc2c1 ?
TWEAK-Fn14 inh: 51*; CF NFkB inh: -22; Peg3 prom inh: -141; KKLEB tox: 6; HIF-2a block: 14; TROY signal inh: -15

What do the screens show for `CCCc1cc(-c2[nH]ncc2-c2ccc(C(=O)OCC)o2)c(O)cc1O`?
TWEAK-Fn14 inh: 59*; CF NFkB inh: 37; Peg3 prom inh: 40; KKLEB tox: 10; HIF-2a block: -11; TROY signal inh: 34

What do the screens show for `Cc1cc(C(=O)COC(=O)c2cccc(O)c2)c(C)n1C1CC1`?
TWEAK-Fn14 inh: 54*; CF NFkB inh: -9; Peg3 prom inh: -89; KKLEB tox: 0; HIF-2a block: -122; TROY signal inh: -10

Results for Cc1ccc(NC(=O)Cn2c(O)c(N=NC(=O)c3ccncc3)c3ccccc32)cc1 ?
TWEAK-Fn14 inh: -20; CF NFkB inh: -1; Peg3 prom inh: 20; KKLEB tox: -7; HIF-2a block: 11; TROY signal inh: 9

How did O[C@H]1C[C@H](c2ccccc2)N(CC2CCCCC2)C[C@@H]1n1cc(C2CC2)nn1 do in these assays?
TWEAK-Fn14 inh: 64*; CF NFkB inh: 3; Peg3 prom inh: -11; KKLEB tox: -10; HIF-2a block: -50; TROY signal inh: -19

How did Cc1[nH]c2ccccc2c1/C=N/NC(=O)C1CC1(c1ccccc1)c1ccccc1 (configuration not stated) do in these assays?
TWEAK-Fn14 inh: 66*; CF NFkB inh: 5; Peg3 prom inh: 26; KKLEB tox: -27; HIF-2a block: -19; TROY signal inh: 24

What do the screens show for `CCOc1cc(Br)cc(/C=N/NC(=O)c2cccnc2)c1O`?
TWEAK-Fn14 inh: -3; CF NFkB inh: 2; Peg3 prom inh: 62*; KKLEB tox: -1; HIF-2a block: -7; TROY signal inh: -15

What do the screens show for `CSc1nnc(-c2ccccc2)o1`?
TWEAK-Fn14 inh: -11; CF NFkB inh: -15; Peg3 prom inh: -22; KKLEB tox: 9; HIF-2a block: -4; TROY signal inh: -10

Results for CCOC(=O)c1ccc(NC(=O)c2nc[nH]c2C(=O)NCCCNC(=O)c2[nH]cnc2C(=O)Nc2ccc(C(=O)OCC)cc2)cc1 ?
TWEAK-Fn14 inh: 3; CF NFkB inh: -1; Peg3 prom inh: 13; KKLEB tox: 3; HIF-2a block: 8; TROY signal inh: 3

What do the screens show for `COc1cccc(N2CC(NS(=O)(=O)c3ccc4ccccc4c3)CC2=O)c1` (configuration not stated)?
TWEAK-Fn14 inh: -18; CF NFkB inh: 7; Peg3 prom inh: 6; KKLEB tox: 2; HIF-2a block: 16; TROY signal inh: -7

How did COc1ccc(C(C)=O)cc1CSc1ccc(S(=O)(=O)N2CCCCC2)cn1 do in these assays?
TWEAK-Fn14 inh: 4; CF NFkB inh: -35; Peg3 prom inh: 29; KKLEB tox: -2; HIF-2a block: 18; TROY signal inh: 6

Results for COc1ccc(/C=C/C(=O)OCC(=O)NC2CCCC2)c(OC)c1 ?
TWEAK-Fn14 inh: 4; CF NFkB inh: 0; Peg3 prom inh: 0; KKLEB tox: 6; HIF-2a block: -10; TROY signal inh: -2

Results for O=C(CN1C(=O)NC2(CCCCC2)C1=O)Nc1ccc(Cl)cc1 ?
TWEAK-Fn14 inh: -8; CF NFkB inh: -2; Peg3 prom inh: -6; KKLEB tox: -7; HIF-2a block: -13; TROY signal inh: -2

How did CCSc1nc(-c2ccccc2)c2cc(Cl)ccc2n1 do in these assays?
TWEAK-Fn14 inh: -10; CF NFkB inh: 18; Peg3 prom inh: 14; KKLEB tox: 5; HIF-2a block: 16; TROY signal inh: 9

Results for CC(C)(C)NC(=O)COC(=O)c1ccccc1Nc1ccc(SC(F)F)cc1 ?
TWEAK-Fn14 inh: 55*; CF NFkB inh: -1; Peg3 prom inh: -186; KKLEB tox: 5; HIF-2a block: -156; TROY signal inh: 27

How did Cc1csc(=O)n1CC(=O)Nc1ccc(Cl)cc1F do in these assays?
TWEAK-Fn14 inh: -3; CF NFkB inh: -26; Peg3 prom inh: 3; KKLEB tox: -12; HIF-2a block: 15; TROY signal inh: -13

Results for Cc1cc(C)c(NC(=O)c2cccc3c2C(=O)N(C2CCCCC2)C3)c(C)c1 ?
TWEAK-Fn14 inh: -17; CF NFkB inh: 6; Peg3 prom inh: 56*; KKLEB tox: 1; HIF-2a block: 15; TROY signal inh: 29

How did COC(=O)c1ccc(CN(c2ccccn2)S(=O)(=O)c2ccccc2)cc1 do in these assays?
TWEAK-Fn14 inh: 14; CF NFkB inh: 7; Peg3 prom inh: 8; KKLEB tox: -8; HIF-2a block: 6; TROY signal inh: -9

Results for O=[N+]([O-])c1ccc(O)c(/C=N/NC(=S)Nc2ccc(Cl)cc2Cl)c1 ?
TWEAK-Fn14 inh: 71*; CF NFkB inh: 10; Peg3 prom inh: 12; KKLEB tox: -7; HIF-2a block: -78; TROY signal inh: 33

What do the screens show for `Cc1cccc(NC(=O)C(=O)NNC(=O)c2ccc(C(C)(C)C)cc2)c1`?
TWEAK-Fn14 inh: -20; CF NFkB inh: 84*; Peg3 prom inh: 0; KKLEB tox: -62*; HIF-2a block: -16; TROY signal inh: -4

Results for COc1cc(NC(=O)Nc2ccccc2OC)c(OC)cc1NC(=O)CN1CCCCC1 ?
TWEAK-Fn14 inh: 6; CF NFkB inh: -4; Peg3 prom inh: -13; KKLEB tox: -2; HIF-2a block: -14; TROY signal inh: -13

What do the screens show for `COC(=O)CS(=O)(=O)c1nnc([C@H](Cc2ccccc2)NC(=O)OC(C)(C)C)o1`?
TWEAK-Fn14 inh: -1; CF NFkB inh: 66*; Peg3 prom inh: 104*; KKLEB tox: -12; HIF-2a block: 45*; TROY signal inh: 11

What do the screens show for `CCN1CCN(c2ccc(NC(=O)c3ccc(Br)o3)cc2)CC1`?
TWEAK-Fn14 inh: -9; CF NFkB inh: 20; Peg3 prom inh: -170; KKLEB tox: -8; HIF-2a block: -210; TROY signal inh: -12

Results for COc1cc2ccc3c(CCN(C)C)cc(OC)c(OC)c3c2cc1OC ?
TWEAK-Fn14 inh: -8; CF NFkB inh: -1; Peg3 prom inh: 31; KKLEB tox: 1; HIF-2a block: 20; TROY signal inh: -10
